Measurements published in PubChem BioAssay (NCATS).
Results filed as inconclusive are left out. Calls of active or inactive are those of the source. Calls follow the shape of the dose curve; as a rule, active = well fitted curve in the direction sought with a large enough effect; inconclusive = small, poorly fitted or top-dose-only effect, or another doubt; inactive = no such curve, though single readings can be large; an effect the other way counts as inactive or inconclusive.

Tests used:
CRL-7250 = normal cell line; experiment: Cytotoxic Profiling of Annotated Libraries Using Quantitative High-Throughput Screening (AID 1296008); settings: Five cell lines viability, CellTiter-Glo ATP luminescence, 48-72 h; max response: hits give low values; also: nearly all actives have a fitted effect of over 60% in size; as to max response: % is scaled to controls: 0 for no effect and ±100 for the full control effect
Outline: (§1)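 Cells exposed to compounds for 48 or 72 hr at 37 degrees Celsius. Viability read as ATP-coupled luminescence with CellTiter-Glo after 10 min at room temperature.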

HEK293 = experiment: as above; settings: Five cell lines viability, CellTiter-Glo ATP luminescence, 48-72 h; max response: hits give low values
Outline: as §1

HaCat [1] = experiment: as above; settings: Five cell lines viability, CellTiter-Glo ATP luminescence, 48-72 h; max response: hits give low values
Outline: as §1

KB-3-1 = experiment: as above; settings: Five cell lines viability, CellTiter-Glo ATP luminescence, 48-72 h; max response: hits give low values
Outline: as §1

NIH3T3 [2] = experiment: as above; settings: Five cell lines viability, CellTiter-Glo ATP luminescence, 48-72 h; max response: hits give low values
Outline: as §1

HACAT [3] = experiment: qHTS assay to identify novel small-molecules to repurpose for Merkel cell carcinoma treatment (AID 1296009); settings: MCC and control cell lines, CellTiter-Glo viability, 72 h; at 44.8 µM (top of the series) unless noted; also: nearly all actives have a fitted effect of over 60% in size
Outline: (§2)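 Cells were treated for 72 hr at 37 degree celsius with compounds in 8- or 11-point dose response. Viability was read by CellTiter-Glo luminescence, normalized to no-cell (cytotoxicity) and DMSO controls.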

NIH3T3 [4] = experiment: as above; settings: MCC and control cell lines, CellTiter-Glo viability, 72 h; at 44.8 µM (top of the series) unless noted
Outline: as §2

C33A = experiment: Primary qHTS to identify gynecologic anti-cancer compounds using libraries of approved drugs and bioactive compounds (AID 1345084); settings: Gynecologic cancer cell panel viability, ATPlite luminescence, 48 h; series mostly up to 57.5 µM; also: % is scaled to controls: 0 for no effect and ±100 for the full control effect; nearly all actives have a fitted effect of over 55% in size
Outline: (§3)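 Cells, 1,000 per well, plated 16 h, then exposed 48 h at 37 C to compounds. Viability by ATPlite luminescence after 15 min at room temperature.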

CAOV3 = experiment: as above; settings: Gynecologic cancer cell panel viability, ATPlite luminescence, 48 h; series mostly up to 57.5 µM
Outline: as §3

CASKI = experiment: as above; settings: Gynecologic cancer cell panel viability, ATPlite luminescence, 48 h; series mostly up to 57.5 µM
Outline: as §3

Es-2 = experiment: as above; settings: Gynecologic cancer cell panel viability, ATPlite luminescence, 48 h; series mostly up to 57.5 µM
Outline: as §3

HeLa = experiment: as above; settings: Gynecologic cancer cell panel viability, ATPlite luminescence, 48 h; series mostly up to 57.5 µM
Outline: as §3

Hek293T = experiment: as above; settings: Gynecologic cancer cell panel viability, ATPlite luminescence, 48 h, control line for the selectivity index; series mostly up to 57.5 µM
Outline: as §3

JEG-3 = experiment: as above; settings: Gynecologic cancer cell panel viability, ATPlite luminescence, 48 h; series mostly up to 57.5 µM
Outline: as §3

Cc1occc(=O)c1O[C@@H]1O[C@H](CO)[C@@H](O)[C@H](O)[C@H]1O
inactive: max response (CRL-7250) -1.36% | max response (HEK293) 2.23% | outcome (HaCat [1]) | outcome (KB-3-1) | outcome (NIH3T3 [2]) | outcome (HACAT [3]) | outcome (NIH3T3 [4]) | Potency (C33A) | Potency (CAOV3) | outcome (CASKI) | Potency (Es-2) | Potency (HeLa) | Potency (Hek293T) | Potency (JEG-3)

C/C=C(\C)C(=O)OCC1OC(OCC2OC(OC3(CO)OC(CO)C(O)C3O)C(O)C(O)C2O)C(O)C(O)C1O (centres undefined)
inactive: max response (CRL-7250) -0.798% | max response (HEK293) -3.28% | outcome (HaCat [1]) | outcome (KB-3-1) | outcome (NIH3T3 [2]) | outcome (HACAT [3]) inactive [at 17.4 µM] | outcome (NIH3T3 [4]) inactive [at 17.4 µM] | Potency (C33A) | Potency (CAOV3) | outcome (CASKI) | Potency (Es-2) | Potency (HeLa) | Potency (Hek293T) | Potency (JEG-3)

CC1(C)C[C@@H]2[C@H](C1)[C@@]1(C)C[C@]13C(O)OC[C@]3(O)[C@H]2O (some centres undefined)
inactive: max response (CRL-7250) -3.6% | max response (HEK293) -0.838% | outcome (HaCat [1]) | outcome (KB-3-1) | outcome (NIH3T3 [2]) | outcome (HACAT [3]) | outcome (NIH3T3 [4]) | Potency (C33A) | Potency (CAOV3) | outcome (CASKI) | Potency (Es-2) | Potency (HeLa) | Potency (Hek293T) | Potency (JEG-3)

CC(=O)/C=C/C1(O)C(C)=CC(=O)CC1(C)C (centres undefined)
inactive: max response (CRL-7250) -1.97% | max response (HEK293) -3.4% | outcome (HaCat [1]) | max response (KB-3-1) -2.68% | outcome (NIH3T3 [2]) | outcome (HACAT [3]) | outcome (NIH3T3 [4]) | Potency (C33A) | Potency (CAOV3) | outcome (CASKI) | Potency (Es-2) | Potency (HeLa) | Potency (Hek293T) | Potency (JEG-3)

CC(=O)/C=C/C1(O)C(C)(C)CC(O)CC1(C)O (centres undefined)
inactive: max response (CRL-7250) -6.38% | max response (HEK293) -4.83% | outcome (HaCat [1]) | outcome (KB-3-1) | outcome (NIH3T3 [2]) | outcome (HACAT [3]) | outcome (NIH3T3 [4]) | Potency (C33A) | Potency (CAOV3) | outcome (CASKI) | Potency (Es-2) | Potency (HeLa) | Potency (Hek293T) | Potency (JEG-3)

C=C1CC[C@@]2(OC1)O[C@H]1CC3[C@@H]4CC=C5C[C@H](O[C@H]6OC[C@@H](O)C(O)[C@@H]6O[C@@H]6O[C@@H](C)[C@H](O)[C@@H](O[C@@H]7O[C@H](CO)[C@@H](O)[C@H](O)[C@H]7O)[C@H]6O)C[C@@H](O)[C@]5(C)C4CC[C@]3(C)[C@H]1[C@@H]2C (some centres undefined)
inactive: max response (CRL-7250) 3.7% | max response (HEK293) -14.3% | outcome (HaCat [1]) | max response (KB-3-1) -1.49% | outcome (NIH3T3 [2]) | outcome (HACAT [3]) inactive [at 9.27 µM] | outcome (NIH3T3 [4]) inactive [at 9.27 µM] | activity change, negative = cytotoxicity (C33A) 2.1% [at 11.6 µM] | activity change, negative = cytotoxicity (CAOV3) -11% [at 11.6 µM] | activity change, negative = cytotoxicity (CASKI) -7.31% [at 11.6 µM] | activity change, negative = cytotoxicity (Es-2) -3.81% [at 11.6 µM] | activity change, negative = cytotoxicity (HeLa) 12.1% [at 11.6 µM] | activity change, negative = cytotoxicity (Hek293T) 9.36% [at 11.6 µM] | activity change, negative = cytotoxicity (JEG-3) -8.07% [at 11.6 µM]

CC1OC(O[C@@H]2[C@H](O)[C@@H](OC3OC(CO)C(O)C(O)C3O)[C@H](OC(=O)[C@]34CCC(C)(C)C[C@H]3C3=CCC5[C@@]6(C)CC[C@H](O[C@@H]7O[C@H](C(=O)O)[C@@H](O)[C@H](O[C@@H]8OC[C@@H](O)[C@H](O)[C@H]8O)[C@H]7O[C@@H]7O[C@H](CO)[C@H](O)[C@H](O)[C@H]7O)[C@@](C)(C=O)C6CC[C@@]5(C)[C@]3(C)C[C@H]4O)O[C@@H]2C)C(O)C(O)C1OC1OCC(O)C(O)C1O (some centres undefined)
inactive: max response (CRL-7250) -3.77% | max response (HEK293) -1.1% | outcome (HaCat [1]) | outcome (KB-3-1) | outcome (NIH3T3 [2]) | outcome (HACAT [3]) inactive [at 4.96 µM] | outcome (NIH3T3 [4]) inactive [at 4.96 µM] | activity change, negative = cytotoxicity (C33A) 2.44% [at 6.55 µM] | activity change, negative = cytotoxicity (CAOV3) 8.46% [at 6.55 µM] | activity change, negative = cytotoxicity (CASKI) 4.43% [at 6.55 µM] | activity change, negative = cytotoxicity (Es-2) -4.12% [at 6.55 µM] | activity change, negative = cytotoxicity (HeLa) 23.9% [at 6.55 µM] | activity change, negative = cytotoxicity (Hek293T) 0.666% [at 6.55 µM] | activity change, negative = cytotoxicity (JEG-3) 2.9% [at 6.55 µM]

COc1ccccc1CN[C@H]1CCCN[C@H]1c1ccccc1
inactive: outcome (CRL-7250) | max response (HEK293) -1.91% | outcome (HaCat [1]) | max response (KB-3-1) 1.76% | outcome (NIH3T3 [2]) | outcome (HACAT [3]) | outcome (NIH3T3 [4]) | Potency (C33A) | Potency (CAOV3) | outcome (CASKI) | Potency (Es-2) | Potency (HeLa) | Potency (Hek293T) | Potency (JEG-3)

CC1(C)CC[C@]2(C(=O)O[C@@H]3O[C@H](CO)[C@@H](O)[C@H](O)[C@H]3O)CC[C@]3(C)C(=CCC4[C@@]5(C)CC[C@H](O[C@@H]6O[C@H](C(=O)O)[C@@H](O[C@@H]7O[C@H](CO)[C@@H](O)[C@H](O)[C@H]7O)[C@H](O)[C@H]6O[C@@H]6O[C@H](CO)[C@@H](O)[C@H](O)[C@H]6O)C(C)(C)C5CC[C@]43C)C2C1 (some centres undefined)
inactive: max response (CRL-7250) -7.32% | max response (HEK293) -5.89% | outcome (HaCat [1]) | max response (KB-3-1) 9.55% | outcome (NIH3T3 [2]) | outcome (HACAT [3]) inactive [at 9.27 µM] | outcome (NIH3T3 [4]) inactive [at 9.27 µM] | activity change, negative = cytotoxicity (C33A) -1.12% [at 11.6 µM] | activity change, negative = cytotoxicity (CAOV3) 5.45% [at 11.6 µM] | activity change, negative = cytotoxicity (CASKI) 8.01% [at 11.6 µM] | activity change, negative = cytotoxicity (Es-2) -12.1% [at 11.6 µM] | activity change, negative = cytotoxicity (HeLa) 0.908% [at 11.6 µM] | activity change, negative = cytotoxicity (Hek293T) 0.105% [at 11.6 µM] | activity change, negative = cytotoxicity (JEG-3) 18.6% [at 11.6 µM]

CC1(C)CCC2(C(=O)O)CCC3(C)C(=CCC4C5(C)CCC(O)C(C)(CO)C5C(O)CC43C)C2C1 (centres undefined)
inactive: max response (CRL-7250) -7.98% | max response (HEK293) 4.6% | outcome (HaCat [1]) | max response (KB-3-1) 4.19% | outcome (NIH3T3 [2]) | outcome (HACAT [3]) inactive [at 17.4 µM] | outcome (NIH3T3 [4]) inactive [at 17.4 µM] | Potency (C33A) | Potency (CAOV3) | outcome (CASKI) | Potency (Es-2) | Potency (HeLa) | Potency (Hek293T) | Potency (JEG-3)

CC(C)=CCc1cc(O[C@@H]2O[C@H](CO[C@@H]3OC[C@](O)(CO)[C@H]3O)[C@@H](O)[C@H](O)[C@H]2O)ccc1O
inactive: max response (CRL-7250) -4.68% | max response (HEK293) 1.91% | outcome (HaCat [1]) | outcome (KB-3-1) | outcome (NIH3T3 [2]) | outcome (HACAT [3]) inactive [at 17.4 µM] | outcome (NIH3T3 [4]) inactive [at 17.4 µM] | Potency (C33A) | Potency (CAOV3) | outcome (CASKI) | Potency (Es-2) | Potency (HeLa) | Potency (Hek293T) | Potency (JEG-3)
